Data taken from paper PMC5540273 (PLoS ONE, 2017).

Experiments:
Conditions in all cases: concentration: 1 μM, replicates: in singlicate; n = 1
CSNK2A2 = test system: CSNK2A2
CTK = test system: T1, CTK
T1 construct: gene MATK

DAPK1 = test system: DAPK1
DAPK2 = test system: DAPK2
DAPK3 = test system: DAPK3
DCAMKL1 = test system: T2, DCAMKL1
T2 construct: gene DCLK1

DCAMKL2 = test system: T3, DCAMKL2
T3 construct: gene DCLK2

DCAMKL3 = test system: T4, DCAMKL3
T4 construct: gene DCLK3

DDR1 = test system: DDR1
DDR2 = test system: DDR2
DLK = test system: T5, DLK
T5 construct: gene MAP3K12

DMPK2 = test system: T6, DMPK2
T6 construct: gene CDC42BPG

DMPK = test system: DMPK
DRAK1 = test system: T7, DRAK1
T7 construct: gene STK17A

DRAK2 = test system: T8, DRAK2
T8 construct: gene STK17B

DYRK1A = test system: DYRK1A
DYRK1B = test system: DYRK1B
DYRK2 = test system: DYRK2
EGFR = test system: EGFR
EIF2AK1 = test system: EIF2AK1
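Note: KINOMEscan kinase panel screen.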

| SMILES | %Inh (CSNK2A2) [%] | %Inh (CTK) [%] | %Inh (DAPK1) [%] | %Inh (DAPK2) [%] | %Inh (DAPK3) [%] | %Inh (DCAMKL1) [%] | %Inh (DCAMKL2) [%] | %Inh (DCAMKL3) [%] | %Inh (DDR1) [%] | %Inh (DDR2) [%] | %Inh (DLK) [%] | %Inh (DMPK2) [%] | %Inh (DMPK) [%] | %Inh (DRAK1) [%] | %Inh (DRAK2) [%] | %Inh (DYRK1A) [%] | %Inh (DYRK1B) [%] | %Inh (DYRK2) [%] | %Inh (EGFR) [%] | %Inh (EIF2AK1) [%] |
| --- | --- | --- | --- | --- | --- | --- | --- | --- | --- | --- | --- | --- | --- | --- | --- | --- | --- | --- | --- | --- |
| CCC(=O)c1c(-c2ccccc2)c2cc(Cl)ccc2c(=O)n1Cc1cc(C(=O)NC2CC2)n(C)n1 | 3 | 17 | 14 | 0 | 0 | 12 | 0 | 0 | 26 | 29 | 49 | 0 | 0 | 0 | 3 | 0 | 48 | 2 | 0 | 0 |
| COC(=O)c1c(-c2ccccc2)c2cc(Br)ccc2c(=O)n1Cc1ccc(NC(=O)CCC(=O)O)cc1 | 19 | 6 | 0 | 0 | 0 | 16 | 0 | 0 | 2 | 22 | 0 | 0 | 0 | 0 | 0 | 9 | 48 | 8 | 0 | 12 |
| Cc1nnc(-c2ccc3ncn(-c4ccc(S(C)=O)cc4)c3c2)o1 (stereo not drawn) | 35 | 0 | 26 | 0 | 0 | 37 | 12 | 9 | 0 | 0 | 0 | 0 | 1 | 3 | 18 | 0 | 26 | 7 | 0 | 0 |
| COc1ccc(-c2cc3c(C)nc(N)nc3n([C@H]3CC[C@H](O)CC3)c2=O)cn1 | 0 | 0 | 0 | 0 | 1 | 0 | 0 | 0 | 0 | 0 | 5 | 0 | 0 | 0 | 0 | 0 | 4 | 0 | 0 | 0 |
| CCC(=O)c1c(-c2ccccc2)c2cc(Cl)ccc2c(=O)n1Cc1cc(S(C)(=O)=O)n(CC(N)=O)n1 | 4 | 0 | 0 | 0 | 6 | 24 | 2 | 0 | 0 | 0 | 0 | 0 | 0 | 0 | 0 | 0 | 0 | 0 | 0 | 0 |
| Cc1cccc(-c2nc(Nc3ccc4c(cnn4C)c3)c3ccccc3n2)n1 [GW876731] | 0 | 4 | 0 | 0 | 14 | 0 | 11 | 0 | 3 | 1 | 0 | 22 | 8 | 7 | 3 | 0 | 20 | 11 | 0 | 0 |
| CCS(=O)c1ccc(-c2coc3ccc(-c4nnc(C)o4)cc23)cc1 (stereo not drawn) | 31 | 0 | 14 | 0 | 0 | 36 | 0 | 0 | 0 | 16 | 30 | 0 | 6 | 0 | 0 | 0 | 7 | 0 | 5 | 0 |
| O=C(Nc1n[nH]c2nc(-c3ccccc3)c(Br)cc12)C1CC1 [SB-708998] | 4 | 0 | 0 | 0 | 0 | 0 | 0 | 0 | 23 | 9 | 17 | 0 | 0 | 5 | 0 | 8 | 0 | 1 | 1 | 34 |
| Nc1nc(N)c2nc(-c3ccccc3)[nH]c2n1 [SKF-12778] | 22 | 24 | 12 | 0 | 1 | 15 | 0 | 60 | 0 | 9 | 1 | 0 | 25 | 8 | 0 | 34 | 13 | 44 | 14 | 21 |
